Assay results: PubChem BioAssay (NCI)
About 79,000 compounds went through this panel and 15% of them were active in at least one assay; those are over-represented in the sample as a whole. Cut-off read from the data, not from the text of the source: active = growth inhibition above about 70%; inactive = the rest.

Columns and labels:
[1] = NCI Yeast Anticancer Drug Screen. Data for the rad50 strain (AID 155);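 note: 0% = growth of vehicle-only cultures of the same strain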; conditions: S. cerevisiae rad50 strain growth inhibition; at 50.0 µM; active compounds read high
How it was run: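 Genetically altered yeast (DNA repair pathway); compound treatment; growth inhibition vs vehicle ctrl.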

[2] = NCI Yeast Anticancer Drug Screen. Data for the mec2-1 strain (AID 157); conditions: S. cerevisiae mec2-1 strain, at 50.0 µM, active compounds read high
How it was run: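 Cells of the genetically defined mec2-1 yeast strain are incubated with test compound. Inhibition of growth is calculated against vehicle-treated controls.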

[3] = NCI Yeast Anticancer Drug Screen. Data for the sgs1 mgt1 strain (AID 161);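 note: 0% = growth of cultures given vehicle only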; conditions: S. cerevisiae sgs1 mgt1 strain, at 50.0 µM, active compounds read high
How it was run: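 Genetically altered yeast, compound exposure, growth inhibition relative to vehicle.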

[4] = NCI Yeast Anticancer Drug Screen. Data for the cln2 rad14 strain (AID 165);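 note: 0% = growth equal to vehicle treated cultures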; conditions: S. cerevisiae cln2 rad14 strain, at 50.0 µM, active compounds read high
How it was run: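 The screen exposed genetically defined yeast (cln2 rad14) to test compounds and scored growth inhibition relative to vehicle-treated controls.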

[5] = NCI Yeast Anticancer Drug Screen. Data for the bub3 strain (AID 167); conditions: S. cerevisiae bub3 mutant strain, at 50.0 µM, active compounds read high
How it was run: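 Yeast carrying a defined mutation is treated with each compound, and growth is compared with that of vehicle-exposed cells to give inhibition.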

[6] = NCI Yeast Anticancer Drug Screen. Data for the mlh1 rad18 strain (AID 175); conditions: S. cerevisiae mlh1 rad18 strain growth inhibition; at 50.0 µM; active compounds read high
How it was run: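 Compound-treated yeast growth, normalised to vehicle controls. Strain bears defined DNA repair mutations.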

Measured: growth inhibition

c1ccc(-c2nnc(-c3ccccc3)c3nonc23)cc1
inactive: [1] 0.55% | [2] 14.6% | [3] 9.1% | [4] -12.8% | [5] 12.6% | [6] -22.3%

CC1(C)CC(O)CC(C)(C)N1.CC1(C)CC(O)CC(C)(C)N1.CC1(C)CC(O)CC(C)(C)N1.CC1(C)CC(O)CC(C)(C)N1.Cl.[Ti]
inactive: [1] -2.95% | [2] -4.45% | [3] 12.9% | [4] 17.8% | [5] 26.1% | [6] 10.5%

O=S(=O)(O)SCCCNCCCCCCCCNCCCSS(=O)(=O)O
inactive: [1] -18.6% | [2] -8.85% | [3] -1.6% | [4] -13.3% | [5] 8.45% | [6] 3.45%

OCc1cn(C(c2ccccc2)(c2ccccc2)c2ccccc2)cn1
inactive: [1] -113% | [2] -58.3% | [3] -22.5% | [4] -0.85% | [5] -1% | [6] -30.6%

CCC(CC(C)C)C(=O)OCCBr (stereo unspecified)
inactive: [1] 17.9% | [2] 15.2% | [3] 20.6% | [4] -12.8% | [5] 45.5% | [6] 14.4%

CCOC(=O)c1c(C)c(C)cc(C)c1C
inactive: [1] -4.75% | [2] -7.6% | [3] -5.45% | [4] 6.15% | [5] 2.3% | [6] -10.8%

CCOC(=O)c1ccc(NN=NCCF)cc1
inactive: [1] 15.8% | [2] 10% | [3] 0.4% | [4] 6.4% | [5] -32.5% | [6] -44.1%

CC12CCCCC1CC(=O)/C(=C\O)C2 (stereo unspecified)
inactive: [1] 12.7% | [2] 15.1% | [3] 17.9% | [4] -29.1% | [5] -11.3% | [6] 14%

O=[N+]([O-])c1ccc2oc(=Nc3ccccc3)c(Nc3ccccc3)nc2c1
inactive: [1] -21.4% | [2] 11.4% | [3] -18.6% | [4] 15.9% | [5] 6.75% | [6] 6.25%

Cc1ccc2c(c1)C(=O)/C(=N/Nc1ccc(Cl)cc1)CCO2
inactive: [1] 7.65% | [2] -16.1% | [3] 6.2% | [4] -2% | [5] 6.8% | [6] 4.65%

CCCCn1c(=S)sc2ccccc21
inactive: [1] 15.2% | [2] 4.45% | [3] 20.8% | [4] -50.5% | [5] 21.7% | [6] 22.4%

CC(C)=NNC(=O)c1ccc(Cl)cc1
inactive: [1] -19.1% | [2] -25.1% | [3] -18.2% | [4] 17.1% | [5] -7.85% | [6] -32.1%

Cn1c(=O)c(Br)cc2ccccc21
inactive: [1] 10.2% | [2] 13.9% | [3] 21.3% | [4] 8.45% | [5] 9.1% | [6] 33.5%

NC1=NC(=S)CS1
inactive: [1] 0.95% | [2] -3.85% | [3] -12.3% | [4] -42.1% | [5] 16.7% | [6] 9.35%

CCOC(=O)C(C#N)=C(CC)CC
inactive: [1] -4% | [2] -12.3% | [3] -9.2% | [4] -3.95% | [5] -12.1% | [6] -0.2%

CC(=O)Oc1c(C)cc2c(c1C)C(C)CN2C(C)=O (stereo unspecified)
inactive: [1] 3.95% | [2] -33.8% | [3] -24.6% | [4] -18.9% | [5] -22.4% | [6] -10.6%

O=C(N1CCOCC1)C12OC3CC(CC(C3)O1)O2
inactive: [1] 8.5% | [2] 1.95% | [3] 3.45% | [4] 11.2% | [5] 17.6% | [6] 4.65%

CC1CC(=O)c2c(O)ccc(O)c21 (stereo unspecified)
inactive: [1] -6.1% | [2] -3.65% | [3] -8.9% | [4] -17.4% | [5] -8.15% | [6] 12.2%

Cc1cc2c(cc1C)NS(=O)(=O)N2
inactive: [1] 18.4% | [2] 10.4% | [3] 7.25% | [4] -21.7% | [5] 4.9% | [6] 7.35%

CC(C)OP(=O)(OC(C)C)/C(F)=N/Nc1ccc([N+](=O)[O-])cc1
inactive: [1] 36% | [2] 11.3% | [3] 23.1% | [4] -3.85% | [5] -6.15% | [6] 6.25%

O=C(Nn1c(=S)[nH][nH]c1=S)c1ccccc1
inactive: [1] 17.1% | [2] -4.05% | [3] -2.35% | [4] -12.2% | [5] -14.5% | [6] 21.4%
